High-throughput results: PubChem, National Center for Advancing Translational Sciences (NCATS)
D1 PAM – enhances dopamine response at the human D1 receptor. P21728. HEK293 TREx D1 cells, calcium flux, dopamine EC20 potentiation. potentiation, % at 10 µM. actives 0.036% (n = 360,000). AID 504651; in the data active = potentiation above about 30%
TRHR PAM – allosteric enhancers of human TRH receptor; P34981; TRHR cells, fluo-8 calcium fluorescence, EC20 TRH enhancement; enhancement, % at 2 µM; actives 0.66% (n = 360,000); AID 493056; in the data active = enhancement above about 30%
Target sequence (P34981 whole entry, looked up): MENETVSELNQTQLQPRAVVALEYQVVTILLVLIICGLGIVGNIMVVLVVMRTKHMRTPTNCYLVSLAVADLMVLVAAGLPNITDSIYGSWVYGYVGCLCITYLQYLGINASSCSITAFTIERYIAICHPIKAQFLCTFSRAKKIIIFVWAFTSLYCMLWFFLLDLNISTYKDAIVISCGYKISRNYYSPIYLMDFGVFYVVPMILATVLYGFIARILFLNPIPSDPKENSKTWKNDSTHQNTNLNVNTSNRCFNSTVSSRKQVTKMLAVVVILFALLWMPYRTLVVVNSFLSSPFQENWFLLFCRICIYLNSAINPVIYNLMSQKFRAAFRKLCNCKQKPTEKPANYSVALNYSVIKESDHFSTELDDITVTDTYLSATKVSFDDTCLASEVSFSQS
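TRHR-expressing cells loaded with fluo-8 calcium dye were read kinetically (ex 480/em 530) during compound addition, then stimulated with an EC20 of TRH (10 nM final). Enhancement of the Gq-mediated intracellular calcium response was scored.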
D1 antag – human D1 dopamine receptor antagonism; P21728; HEK293 TREx D1 cells, calcium flux, dopamine EC80; stronger effect = lower value; activity change, negative = inhibition, % at 10 µM; actives 3.2% (n = 360,000); AID 504652; in the data active = activity change below about -30%
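Inducible Hek293 Trex D1 cells (tetracycline, overnight, 30 C). Calcium dye 30–90 min RT. Antagonist mode: EC80 dopamine added after 180 s compound read.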
TRHR ag – TRH receptor (human) agonism | P34981 | TRHR cells, calcium flux fluo-8, FDSS agonist mode | activation, % at 2 µM | actives 0.18% (n = 360,000)
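Fluo-8-loaded TRHR cells; 10 s baseline, compound added, kinetic Ca2+ fluorescence read 1/s, agonist mode.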
D1 ag – activates the human D1 dopamine receptor | P21728 | HEK293 T-REx D1 cells, calcium flux, agonist mode | activation, % at 2 µM | actives 1% (n = 360,000) | AID 504660
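Tetracycline-induced HEK293 TREx D1 cells, force-coupled to calcium signalling, were dye-loaded with a no-wash calcium kit. Compound was pin-added after a 10 s baseline. Fluorescence was read kinetically at 1 cycle/s for 180 s, with calcium rises flagged as agonism.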
USP1-UAF1 inh – blocks the human USP1/UAF1 deubiquitinase complex. O94782. recombinant USP1/UAF1, Ub-Rhodamine cleavage fluorescence. Potency, µM (highest dose often 57.1 µM), actives largely listed as inhibitors. actives 0.23% (n = 390,000); active = well fitted inhibition curve with a large enough effect; inconclusive = small, poorly fitted or top-dose-only effect; inactive = no such curve, though single readings can be large or run the other way; also: nearly all actives have a fitted effect of over 60% in size
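USP1/UAF1 complex at 1 nM was preincubated with compound for 15 min at room temperature, then Ub-Rho substrate (150nM final) was added. Fluorescence (480/540 nm) was read kinetically, 6 reads every 60 seconds.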
Large screens that a line does not name were inactive; ! = not confirmed by another sample. An excerpt weighted towards active compounds, which were near 4.4% of everything screened. Rule as the data show it, unless noted: active = activation above about 30%; inactive = the rest.

Cc1ccc(OCCN2CCNCC2)c([N+](=O)[O-])c1	none
CC1CCC(NC(=O)CN2CCN(S(=O)(=O)c3cccs3)CC2)CC1 (configuration not stated)	none
COC(=O)c1nnn(CC(=O)NC(=O)Nc2cccc(C)c2C)c1C(=O)OC	D1 ag 50!
COc1cccc(C(=O)/C=C/Nc2ccc(S(=O)(=O)Nc3onc(C)c3C)cc2)c1	none
Cc1c(OC(C)C(=O)NCCCN2CCCC2=O)ccc2c3c(c(=O)oc12)CCCC3 (configuration not stated)	D1 ag 33
CN(C)CCCN(C(=O)c1ccc(C(=O)c2ccccc2)cc1)c1nc2ccc(F)cc2s1	D1 antag -33, D1 ag 70
CC(=O)Nc1ccc(CC(=O)O)cc1	D1 ag 47.2
CCN1CCN(Cc2c(O)ccc3c(=O)c(Oc4ccccc4C(C)C)c(C(F)(F)F)oc23)CC1	none
Cc1c(C(=O)N2CCCCC2)c(S(=O)(=O)N2CCN(c3ccc(Cl)cc3)CC2)c(C)n1C	D1 antag -32
CN(C)CCCN(C(=O)c1ccc(S(=O)(=O)N2CCOCC2)cc1)c1nc2cc3c(cc2s1)OCO3	none
COc1ccccc1C(=O)Nc1ccccc1OCc1cc(=O)n2ccccc2n1	none
Cc1noc2ncnc(N3CCN(c4ccc(F)cc4)CC3)c12	none
Cc1ccc(C)c(Nc2nc3nonc3nc2Nc2cccc(C)c2C)c1	D1 antag -31, USP1-UAF1 inh inconclusive
CCOc1c2ccc(C(=O)NCCc3cccs3)cc2nn1CC	none
Cc1ccc(C(=O)NNC(=S)NC(=O)c2ccccc2)cc1	none (no result: D1 PAM, TRHR PAM, D1 antag, TRHR ag, D1 ag)
CN1CCC(N(C)C(=S)Nc2ccc(SC(F)F)cc2)CC1	D1 antag -34
O=C(Cn1[nH]c(=O)c2ccccc2c1=O)N1CC=C(c2ccccc2)CC1	D1 antag -30
Oc1ccc(/C=N/n2c(COc3ccccc3)n[nH]c2=S)cc1O	none
COc1ccc(-c2cn(Cc3ccc4ccccc4c3)nn2)cc1	D1 antag -32
O=C(COC(=O)CCCNC(=O)c1ccc(Cl)cc1)NCc1ccccc1Cl	D1 ag 77.3
COc1ccc(-c2csc(-c3c(N)c(C(=O)c4ccccc4)n4ccccc34)n2)cc1	none
CCN1/C(=C\c2ccc3cc(C)ccc3[n+]2CC)Sc2cc(C)c(C)cc21	none
Cc1cc(C)cc(-n2c(SCC(=O)N3CCC(C)CC3)nc3c([nH]c4ccccc43)c2=O)c1	none
COc1ccccc1NC(=O)CN1C(=O)c2cccc3cccc1c23	USP1-UAF1 inh inconclusive
COc1cccc2cc(C(=O)NCCc3c(C)[nH]c4ccc(Br)cc34)c(=O)oc12	none
Cc1cc2c(s1)c1c(C)nn(Cc3ccccc3F)c(=O)c1n2C	none (no result: USP1-UAF1 inh)
Cc1ccc(-n2ncc3c(SCC(=O)NNC(=O)C(C)C)ncnc32)cc1	D1 antag -54
COc1ccccc1NC(=O)CSc1nc2ccccc2c(=O)n1C	D1 PAM 41, D1 antag -34
COCCNC(=O)CN1C(=O)COc2ccc(S(=O)(=O)N3CCCC3)cc21	TRHR PAM 32.6
O=C(Nc1ccc(F)cc1)Nc1ccc2c(c1)CCC2	TRHR PAM 35
COC(=O)N/N=C(\C)c1cccs1	none
Cc1ccc(C)c(Nc2nnc(-c3ccc(C)c(S(=O)(=O)NCC4CCCO4)c3)c3ccccc23)c1 (configuration not stated)	D1 antag -38.6
Cc1c(Cl)cccc1-n1c(SCC(=O)NCc2ccccc2)nc2n[nH]c(C)c2c1=N	TRHR PAM 42.2
CC1CCc2c(sc(NC(=O)c3cc(-c4ccc(Br)cc4)on3)c2C(N)=O)C1 (configuration not stated)	none
